PubChem BioAssay (Tox21)
Results filed as inconclusive are left out. Active and inactive are the calls of the source. Unless noted, calls follow the shape of the full dose curve.

How the values were obtained:
[1] = Nuclear factor erythroid 2-related factor 2/antioxidant responsive element (Nrf2/ARE) small molecule agonists: qHTS cell viability counter screen in human keratinocytes (AID 1919968; active = well fitted curve in the direction sought with a large enough effect in the repeat runs; an effect the other way counts as inactive or inconclusive; also: nearly all actives have a fitted effect of over 55% in size)
In short: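 Cytotoxicity was multiplexed with the Nrf2/ARE luciferase assay in the same wells. Stably transfected HaCaT keratinocytes were treated with test compounds for 23 h at 37 C. Cell viability was then measured by CellTiter-Fluor fluorescence.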

[2] = Nuclear factor erythroid 2-related factor 2/antioxidant responsive element (Nrf2/ARE) small molecule agonists: luciferase reporter gene qHTS assay in human keratinocytes (AID 1919969); also: nearly all actives have a fitted effect of over 35% in size; also: potency is read from the fitted curve at half-maximal effect
[3] = molecular target: Gonadotropin-releasing hormone receptor (Homo sapiens) (UniProt P30968); experiment: Human gonadotropin-releasing hormone receptor (GnRHR) small molecule agonists, calcium flux assay in GnRHR-HEK293 cells (AID 1920063); also: nearly all actives have a fitted effect of over 35% in size
Chain of Gonadotropin-releasing hormone receptor (Homo sapiens) (P30968 whole entry, looked up): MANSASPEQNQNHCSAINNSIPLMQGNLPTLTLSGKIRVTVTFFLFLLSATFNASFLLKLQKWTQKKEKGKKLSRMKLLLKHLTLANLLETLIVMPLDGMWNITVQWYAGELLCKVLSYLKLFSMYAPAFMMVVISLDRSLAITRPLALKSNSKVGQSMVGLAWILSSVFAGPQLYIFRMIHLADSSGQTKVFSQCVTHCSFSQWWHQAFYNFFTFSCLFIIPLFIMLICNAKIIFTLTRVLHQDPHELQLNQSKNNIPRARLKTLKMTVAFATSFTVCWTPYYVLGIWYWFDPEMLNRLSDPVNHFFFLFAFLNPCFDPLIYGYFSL
In short: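 Agonist activity was measured as intracellular calcium flux in HEK293 cells engineered to stably express human GnRHR. After dye loading for 1 hour at 37 C, compounds in DMSO were added and fluorescence was followed for 3 minutes.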

[4] = molecular target: KiSS-1 receptor (Homo sapiens) (UniProt Q969F8); experiment: Human kisspeptin (KISS1R) small molecule agonists, calcium flux assay in KISS1R-HEK293 cells (AID 1920064; active = well fitted curve in the direction sought with a large enough effect in the repeat runs; an effect the other way counts as inactive or inconclusive)
Chain of KiSS-1 receptor (Homo sapiens) (Q969F8 whole entry, looked up): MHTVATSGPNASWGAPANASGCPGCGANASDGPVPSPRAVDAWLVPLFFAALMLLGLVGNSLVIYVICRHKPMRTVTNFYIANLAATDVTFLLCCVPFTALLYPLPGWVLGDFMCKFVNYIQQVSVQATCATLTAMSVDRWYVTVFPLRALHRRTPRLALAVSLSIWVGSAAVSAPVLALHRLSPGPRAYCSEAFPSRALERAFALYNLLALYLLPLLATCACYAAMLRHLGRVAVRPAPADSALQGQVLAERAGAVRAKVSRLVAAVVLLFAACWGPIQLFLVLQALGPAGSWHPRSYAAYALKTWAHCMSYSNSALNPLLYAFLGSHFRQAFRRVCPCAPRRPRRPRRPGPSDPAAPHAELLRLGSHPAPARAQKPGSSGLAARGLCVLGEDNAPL
In short: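 Agonist activity is monitored as intracellular calcium rise in engineered HEK293 cells carrying human KISS1R. Cells are dye-loaded for 1 h at 37 C before compound addition, and fluorescence is recorded for 3 min.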

[5] = G protein-coupled receptor (GPCR) small molecule agonists, calcium flux assay: HEK293 wild type cell line counter screen (AID 1920065)
In short: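 Seed cells, incubate 18 h (37 C, 5% CO2); add calcium dye, 1 h at 37 C; pin-transfer compounds, ATP control or DMSO; read fluorescence 480/540 nm each second for 3 min.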

[6] = p53 small molecule agonists, cell-based qHTS assay with human liver microsomes (AID 1963577)
In short: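 Cells carrying a p53-responsive bla reporter were rested 5 h (37 C, 5% CO2) before compound transfer. Human liver microsomes plus NADPH, 0.5 mg/mL final apiece, supplied metabolism during the 16 h 37 C exposure.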

[7] = p53 small molecule agonists, cell-based qHTS assay with rat liver microsomes (AID 1963578)
In short: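 Fluorescence from a beta-lactamase reporter under a p53 response element was measured after cells had been incubated 16 h at 37 C with test compound and rat liver microsomes plus NADPH (0.5 mg/mL final each).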

[8] = p53 small molecule agonists, cell-based qHTS assay with human liver microsomes: qHTS cell viability counter screen (AID 1963579); also: nearly all actives have a fitted effect of over 45% in size
In short: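 Seed p53RE-bla cells at 4,000 per well; incubate 5 h at 37 C; add compound, human liver microsomes and NADPH; incubate 16 h at 37 C; add CellTiter-Glo; after 30 min at room temperature, read luminescence.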

[9] = p53 small molecule agonists, cell-based qHTS assay with rat liver microsomes: qHTS cell viability counter screen (AID 1963580); also: nearly all actives have a fitted effect of over 45% in size
In short: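 Rat liver microsome (0.5 mg/mL final) and NADPH (0.5 mg/mL final) co-incubation with compounds for 16 h at 37 C on HCT-116 p53RE-bla cells; cytotoxicity taken from intracellular ATP luminescence.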

[10] = p53 small molecule agonists, cell-based qHTS assay: qHTS cell viability counter screen (AID 1963581); also: nearly all actives have a fitted effect of over 45% in size
In short: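 Viability was counter-screened in parallel with the p53 agonist reporter by measuring intracellular ATP luminescence in the same HCT-116 p53RE-bla wells after 16 h compound treatment at 37 C.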

[11] = p53 small molecule agonists, cell-based qHTS assay (AID 1963582; active = well fitted activation curve with a large enough effect in the signal ratio in the repeat runs, not every such curve was filed as active; the % refers to the signal ratio)
In short: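 Cells carrying a p53-responsive bla reporter are treated with test compounds for 16 h at 37 C; beta-lactamase activity is then detected with LiveBLAzer B/G FRET substrate after 2 h at room temperature.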

[12] = molecular target: 5-hydroxytryptamine receptor 2A (Homo sapiens) (UniProt P28223); experiment: 5-hydroxytryptamine receptor 2A (HTR2A) small molecule antagonists, cell-based qHTS assay (AID 1963586); also: nearly all actives have a fitted effect of over 45% in size
Chain of 5-hydroxytryptamine receptor 2A (Homo sapiens) (P28223 whole entry, looked up): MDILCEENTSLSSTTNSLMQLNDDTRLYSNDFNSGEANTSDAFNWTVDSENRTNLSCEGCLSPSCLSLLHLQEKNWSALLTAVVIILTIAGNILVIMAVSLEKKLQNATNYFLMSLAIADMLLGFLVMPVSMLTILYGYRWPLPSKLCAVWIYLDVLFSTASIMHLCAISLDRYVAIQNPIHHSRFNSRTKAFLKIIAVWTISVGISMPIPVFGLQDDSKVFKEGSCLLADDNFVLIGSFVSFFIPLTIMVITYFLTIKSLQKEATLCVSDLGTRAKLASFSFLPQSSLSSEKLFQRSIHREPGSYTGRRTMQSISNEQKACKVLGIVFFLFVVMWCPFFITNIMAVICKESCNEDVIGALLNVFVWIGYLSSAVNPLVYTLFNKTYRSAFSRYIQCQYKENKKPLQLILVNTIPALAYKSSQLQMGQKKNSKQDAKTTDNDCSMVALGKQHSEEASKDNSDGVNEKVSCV
In short: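 CHO cells stably expressing human HTR2A were plated for 18 h at 37 C, then loaded with calcium dye for 1 h. Compounds were preincubated 5 min at room temperature before DOI (4 nM solution) was added. Kinetic fluorescence was read for 3 min.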

[13] = molecular target: 5-hydroxytryptamine receptor 2A (Homo sapiens) (UniProt P28223); experiment: 5-hydroxytryptamine receptor 2A (HTR2A) small molecule agonists, cell-based qHTS assay (AID 1963587); also: nearly all actives have a fitted effect of over 30% in size
In short: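 Kinetic calcium-flux fluorescence (2 min, 1 sec intervals) after compound addition in agonist mode. HTR2A-CHO cells were cultured 18 h, then dye-loaded 1 h at 37 C.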

[14] = molecular target: Muscarinic acetylcholine receptor M1 (Homo sapiens) (UniProt P11229); experiment: Cholinergic receptor muscarinic 1 (CHRM1) small molecule antagonists, cell-based qHTS assay (AID 1963588); also: nearly all actives have a fitted effect of over 40% in size
Chain of Muscarinic acetylcholine receptor M1 (Homo sapiens) (P11229 whole entry, looked up): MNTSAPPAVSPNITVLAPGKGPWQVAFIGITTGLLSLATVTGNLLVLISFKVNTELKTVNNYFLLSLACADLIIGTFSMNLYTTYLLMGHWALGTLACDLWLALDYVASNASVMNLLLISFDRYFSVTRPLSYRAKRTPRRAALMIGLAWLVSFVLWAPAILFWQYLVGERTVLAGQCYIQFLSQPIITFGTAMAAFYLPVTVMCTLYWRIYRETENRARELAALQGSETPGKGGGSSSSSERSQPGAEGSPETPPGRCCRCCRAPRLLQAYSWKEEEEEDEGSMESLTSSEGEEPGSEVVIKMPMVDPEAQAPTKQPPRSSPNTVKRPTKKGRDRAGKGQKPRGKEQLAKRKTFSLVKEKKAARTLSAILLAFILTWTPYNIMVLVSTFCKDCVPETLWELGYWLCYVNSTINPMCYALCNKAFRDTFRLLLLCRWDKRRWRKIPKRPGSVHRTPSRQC
In short: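 Compounds were tested at 15 concentrations in three independent runs. Dye-loaded CHRM1-CHO cells were exposed 5 min at room temperature before stimulation by acetylcholine added at 50nM. Intracellular calcium was read kinetically on FDSS for 3 min.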

[15] = molecular target: Muscarinic acetylcholine receptor M1 (Homo sapiens) (UniProt P11229); experiment: Cholinergic receptor muscarinic 1 (CHRM1) small molecule agonists, cell-based qHTS assay (AID 1963589); also: nearly all actives have a fitted effect of over 35% in size
In short: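 Cells were plated and incubated 18 h at 37 C/5% CO2, loaded with calcium dye for 1 h at 37 C, then treated with compounds in DMSO. Fluorescence was recorded kinetically at 1 sec intervals.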

[16] = cAMP Responsive Elements (CRE) small molecule agonists, cell-based qHTS assay (AID 1963590)
In short: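 Cells carrying a CRE-driven beta-lactamase reporter (HEK 293T) are seeded, incubated overnight (18 h), and treated with test compounds for 3 h at 37 C; reporter activity is then detected with a FRET substrate after 2 h at room temperature.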

[17] = cAMP Responsive Elements (CRE) small molecule antagonists, cell-based qHTS assay (AID 1963591; active = well fitted inhibition curve with a large enough effect in the signal ratio in the repeat runs, not every such curve was filed as active; the % refers to the signal ratio)
In short: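 Cells (CRE-bla HEK 293T, DMEM with 10% dialyzed FBS and 25 mM HEPES) are seeded and incubated 18 h. Compounds are added with NKH477 agonist at 0.25 uM final for 3 h, then FRET substrate for 2 h.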

[18] = molecular target: Beta-2 adrenergic receptor (Homo sapiens) (UniProt P07550); experiment: Adrenergic beta2 receptor (ADRB2) small molecule antagonists, cell-based qHTS assay (AID 1963592); also: series mostly up to about 92 µM; nearly all actives have a fitted effect of over 50% in size
Chain of Beta-2 adrenergic receptor (Homo sapiens) (P07550 whole entry, looked up): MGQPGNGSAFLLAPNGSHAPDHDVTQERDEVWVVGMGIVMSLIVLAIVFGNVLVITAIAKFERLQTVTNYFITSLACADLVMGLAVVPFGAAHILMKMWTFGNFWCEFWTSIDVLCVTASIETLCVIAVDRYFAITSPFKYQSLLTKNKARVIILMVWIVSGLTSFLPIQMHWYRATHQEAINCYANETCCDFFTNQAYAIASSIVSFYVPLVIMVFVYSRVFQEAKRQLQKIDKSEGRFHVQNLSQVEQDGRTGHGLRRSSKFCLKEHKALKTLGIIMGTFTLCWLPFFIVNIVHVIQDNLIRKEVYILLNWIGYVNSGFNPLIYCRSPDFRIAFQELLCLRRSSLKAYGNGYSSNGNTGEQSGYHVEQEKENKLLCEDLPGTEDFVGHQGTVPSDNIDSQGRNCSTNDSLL
In short: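 Assay format: CHO-ADRB2 cells, 18-20hr seeding at 37C/5% CO2, then compound plus 1nM isoproterenol agonist mix for 0.5hr RT. Homogeneous time-resolved fluorescence cAMP detection after 1hr, expressed as 665/615 nm ratio.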

[19] = molecular target: D(2) dopamine receptor (Homo sapiens) (UniProt P14416); experiment: Dopamine D2 receptor (DRD2) small molecule agonists, cell-based qHTS assay (AID 1963594); also: nearly all actives have a fitted effect of over 35% in size
Chain of D(2) dopamine receptor (Homo sapiens) (P14416 whole entry, looked up): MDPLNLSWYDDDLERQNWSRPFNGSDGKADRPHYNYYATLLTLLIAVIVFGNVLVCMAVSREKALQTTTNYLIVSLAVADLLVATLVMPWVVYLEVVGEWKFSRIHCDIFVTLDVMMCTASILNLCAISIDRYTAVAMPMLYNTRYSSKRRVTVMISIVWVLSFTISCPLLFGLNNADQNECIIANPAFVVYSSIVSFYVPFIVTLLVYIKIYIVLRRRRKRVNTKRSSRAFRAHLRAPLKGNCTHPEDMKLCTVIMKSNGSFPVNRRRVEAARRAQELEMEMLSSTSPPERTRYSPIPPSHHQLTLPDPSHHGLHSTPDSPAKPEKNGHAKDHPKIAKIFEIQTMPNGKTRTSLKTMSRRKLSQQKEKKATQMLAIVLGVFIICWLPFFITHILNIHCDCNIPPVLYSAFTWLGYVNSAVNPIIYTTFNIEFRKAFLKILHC
In short: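 cAMP accumulation in DRD2-HEK293 cells measured by HTRF after 1 h detection; compounds added 10 min before NKH477 (200nM […]) forskolin-analogue stimulation, 30 min at room temperature, with Ro20-1724 present at 0.1 mM final.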

[20] = molecular target: D(2) dopamine receptor (Homo sapiens) (UniProt P14416); experiment: Dopamine D2 receptor (DRD2) small molecule antagonists, cell-based qHTS assay (AID 1963595; active = well fitted inhibition curve with a large enough effect in the signal ratio in the repeat runs, with a control signal flat; the % refers to the signal ratio)
In short: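 Readout: HTRF cAMP, cAMP-d2 competing with cellular cAMP for anti-cAMP cryptate, read after 1 h. Cells: DRD2-HEK293. Conditions: 0.1 mM Ro20-1724, 12 nM quinpirole, 200 nM NKH477, 30 min RT.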

Measured: Potency

O=C1CC[C@H](C(=O)N2CCCCC2)N1
inactive: all assays above

FC(F)(F)c1ccccc1-n1ccnc1
inactive: all assays above

CC(C)NC(=O)c1ccccc1N
inactive: all assays above

Cc1ccc(NC(=O)N(C)C)cc1NC(=O)N(C)C
not listed: [20]
inactive: all other assays above

CC1=CCC(C(C)C)=CC1
inactive: all assays above

Cc1cccc2cccnc12
inactive: all assays above

CC1=CCC(=O)O1
inactive: all assays above

O=S(=O)(O)CCCN1CCOCC1
not listed: [20]
inactive: all other assays above

CCCCCCCCCCC
not listed: [20]
inactive: all other assays above

COC(CC(C)CCCC(C)(C)O)OC (centres undefined)
inactive: all assays above

CC(C)[C@@H]1CC[C@@H](C)CC1=O
not listed: [20]
inactive: all other assays above

COCCOCCOCCOCCO
inactive: all assays above

Nc1cc(S(=O)(=O)O)ccc1S(=O)(=O)O
inactive: all assays above

CCN(CC)CC(=O)Oc1ccc(NC(C)=O)cc1
inactive: all assays above

CCCCN=C(N)N=C(N)N
inactive: all assays above

Fc1ccccc1-c1ccccc1
not listed: [20]
inactive: all other assays above

CC(C)(C)C1CCCCC1O (centres undefined)
inactive: all assays above

CC(=O)CCC(C)C
inactive: all assays above

CCCCCC1CCCC(=O)O1 (centres undefined)
inactive: all assays above

CC(C)(C)S
inactive: all assays above

C=C(C)C(=O)OCCCCCCCC(C)C
inactive: all assays above

Cc1occc1SSc1ccoc1C
active: [2] 61.1 µM
not listed: [20]
inactive: all other assays above

CC(C)OC(C)C
inactive: all assays above

O=Cc1cccc([N+](=O)[O-])c1
inactive: all assays above

CC(C)(C)OC=O
inactive: all assays above

Cc1cc(O)c(Cl)cc1C
inactive: all assays above

CCCCCCCCCCCCCCCCCC(=O)OCC(CC)CCCC (centres undefined)
inactive: all assays above

OCc1ccccc1O
inactive: all assays above

CCOC(=O)c1ccc(O)c(O)c1
inactive: all assays above
